Records with an inconclusive call do not appear. Active and inactive are the calls of the source. Rule for the calls: active = hit-call score of the fitted dose curve at least 0.9, where 1 is the maximum; inconclusive = response in the unintended direction; inactive = score below 0.9.
Read-out: ABC Transporter (ABCB1), ABCB1 (gene 5243)
Assay: CLD_ABCB1_6hr: CellzDirect (CLD) Gene Expression Assay for ABC Transporter (ABCB1) at 6 hours (AID 2283659);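 note: hits raise ABCB1 transcript above the DMSO vehicle baseline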
Description: CLD_6hr is a cell-based, multiplexed-readout assay that uses hepatocyte, a human liver primary cell, with measurements taken at 6 hours after chemical dosing in a 96-well plate.CLD_ABCB1_6hr is one of 16 assay component(s) measured or calculated from the CLD_6hr assay. It is designed to make measurements of mRNA induction, a form of inducible reporter, as detected with chemiluminescence signals by Quantitative Nuclease Protection Assay (qNPA) technology.Data from the assay component CLD_ABCB1_6hr was analyzed at the endpoint, CLD_ABCB1_6hr, in the positive analysis fitting direction relative to DMSO as the negative control and baseline of activity. Using a type of inducible reporter, gain-of-signal activity can be used to understand changes in the reporter gene as they relate to the gene ABCB1. Furthermore, this assay endpoint can be referred to as a primary readout. To generalize the intended target to other relatable targets, this assay endpoint is annotated to the transporter intended target family, where subfamily is ABC transporter.
Human hepatocyte cultures were treated daily for two consecutive days with fresh dosing solutions containing appropriate concentrations of the 320 ToxCast chemicals (chemical identities were blinded to CellzDirect and other ToxCast collaborators), vehicle control (0.2% DMSO), and positive control inducers as summarized in Table 1. Due to the large number of treatment groups and chemicals examined, the ToxCast chemicals were divided into two groups (spanning two independent cultures of hepatocytes from separate donor preparations (Hu778: ToxCast plates 1 and 2; Hu776: ToxCast plates 3 and 4). Each preparation of human hepatocyte cultures was treated with respective vehicle control, medium only control, set of six positive controls/reference chemicals for the five hepatic receptor pathways, and a subset of eight of the ToxCast chemicals (indoxacarb, pyrithiobac-sodium, norflurazon, cyhalofop-butyl, methomyl, thiram, acetochlor, and propiconazole). These replicate data, coupled with internal replicates designed within the blinded ToxCast chemical library, provided additional data to evaluate interindividual differences between hepatocyte preparations and their potential impact on chemical profiles.Cell morphology and integrity were evaluated using phase-contrast microscopy as an indicator of hepatocyte cell health (Tyson & Green, 1987). Cultures for each treatment group (i.e., media, vehicle [0.2% DMSO], positive control inducers [multiple concentrations], and the ToxCast chemicals [multiple concentrations]) were observed and cell morphology was assessed relative to vehicle control cultures at each harvest time point (0, 6, 24, or 48 h). […] Images were evaluated at the conclusion of the study to assess changes in cell integrity and account for the effects of chemical exposure on uncharacteristic changes in concentration-dependent gene expression profiles. The results from these determinations of apparent cytotoxicity were annotated (yes/no) alongside the corresponding qNPA data for reference.At the conclusion of each treatment period, hepatocyte cultures (96-well) were washed with 1 volume of HBSS, lysed by addition of 25 ul ArrayPlate lysis buffer (HTG, Tucson, AZ), and 70 ul/well of Denaturation Oil, denatured by incubation at 95C for 10 min, and frozen at approximately -70C until analysis by nuclease protection assay (qNPA) (Roberts et al., 2007). For qNPA analysis, cell lysates were thawed at 50C for approximately 30 min, qNPA probes were added, and samples were incubated at 95C for 10 min to begin the detection process by denaturing the target RNA, dissociating the duplexes and secondary structure hybridization. At the conclusion of the hybridization period, S1 nuclease reagent was added to each sample to digest all nonprotected nucleotides at 50C for 60-90 min. […]

Compound	outcome
Oc1ccccc1-c1ccccc1	inactive
CO/C=C(/C(=O)OC)c1ccccc1Oc1cc(Oc2ccccc2C#N)ncn1	inactive
COC(=O)c1ccccc1C(=O)OC	inactive
OC(c1ccc(Cl)cc1)(c1cncnc1)c1ccccc1Cl (configuration not stated)	inactive
COc1nc(C)nc(NC(=O)NS(=O)(=O)c2ccccc2Cl)n1	inactive
C=CCC1=C(C)[C@@H](OC(=O)[C@@H]2[C@@H](C=C(C)C)C2(C)C)CC1=O	inactive
COc1nc(NC(C)C)nc(NC(C)C)n1	inactive
CCNc1nc(Cl)nc(NC(C)C)n1	inactive
CCOP(=S)(OCC)SCn1c(=O)oc2cc(Cl)ccc21	inactive
CCCCOC(=O)c1ccccc1C(=O)OCCCC	inactive
Cc1cc(Cl)ccc1OCC(=O)O	inactive
CCOC(=O)C(Cl)Cc1cc(-n2nc(C)n(C(F)F)c2=O)c(F)cc1Cl (configuration not stated)	inactive
N#Cc1nn(-c2c(Cl)cc(C(F)(F)F)cc2Cl)c(N)c1S(=O)C(F)(F)F (configuration not stated)	inactive
COc1nc(C)nc(NC(=O)NS(=O)(=O)c2ccccc2CCC(F)(F)F)n1	inactive
O=C(O)COc1nc(Cl)c(Cl)cc1Cl	inactive
CC1COC(Cn2cncn2)(c2ccc(Oc3ccc(Cl)cc3)cc2Cl)O1 (configuration not stated)	inactive

Compound	outcome
N#CC(CCc1ccc(Cl)cc1)(Cn1cncn1)c1ccccc1 (configuration not stated)	inactive
CCOC(=O)CC(SP(=S)(OC)OC)C(=O)OCC (configuration not stated)	inactive
CCCC1COC(Cn2cncn2)(c2ccc(Cl)cc2Cl)O1 (configuration not stated)	inactive
N#Cc1cc(Br)c(O)c(Br)c1	inactive
C=CCC1=C(C)C(OC(=O)C2C(C=C(C)C)C2(C)C)CC1=O (configuration not stated)	inactive
Cc1ccc(-c2c(Cl)nc(C#N)n2S(=O)(=O)N(C)C)cc1	inactive
CCCN(CCC)c1c([N+](=O)[O-])cc(S(N)(=O)=O)cc1[N+](=O)[O-]	inactive
COc1cnc(OC)n2nc(NS(=O)(=O)c3c(OCC(F)F)cccc3C(F)(F)F)nc12	inactive
CCCCNC(=O)OCC#CI	inactive
COc1ccc(C(c2ccc(OC)cc2)C(Cl)(Cl)Cl)cc1	inactive
CCOc1cc(Oc2ccc(C(F)(F)F)cc2Cl)ccc1[N+](=O)[O-]	inactive
CCCCNC(=O)n1c(NC(=O)OC)nc2ccccc21	inactive
COC(=O)C(C)Oc1ccc(Oc2ccc(Cl)cc2Cl)cc1 (configuration not stated)	inactive
COP(=S)(OC)Oc1nc(Cl)c(Cl)cc1Cl	inactive
Cc1c(F)c(F)c(COC(=O)C2C(/C=C(\Cl)C(F)(F)F)C2(C)C)c(F)c1F (configuration not stated)	inactive
CN(C)C(=S)SSC(=S)N(C)C	inactive
